Measured values from PubChem BioAssay (NCI).
About 79,000 compounds went through this panel and 15% of them were active in at least one assay; those are over-represented in the sample as a whole. No stated cut-off is given here; in the data, active means growth inhibition above about 70%; inactive means the rest.

Tests used:
[1] = NCI Yeast Anticancer Drug Screen. Data for the rad50 strain (AID 155);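 further: 0% = growth of vehicle-only cultures of the same strain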; conditions: S. cerevisiae rad50 strain growth inhibition; at 50.0 µM; active compounds read high
Summary of the method: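 Vehicle-treated cultures provide the reference for the growth inhibition reported for compound-exposed, repair-deficient yeast.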

[2] = NCI Yeast Anticancer Drug Screen. Data for the mec2-1 strain (AID 157); conditions: S. cerevisiae mec2-1 strain, at 50.0 µM, active compounds read high
Summary of the method: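 Using mec2-1 yeast: add compound, measure growth, express inhibition versus vehicle-treated cultures.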

[3] = NCI Yeast Anticancer Drug Screen. Data for the sgs1 mgt1 strain (AID 161);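 further: 0% = growth of cultures given vehicle only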; conditions: S. cerevisiae sgs1 mgt1 strain, at 50.0 µM, active compounds read high
Summary of the method: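 This yeast growth screen uses a strain with defined DNA-repair lesions; compound-treated growth is compared with vehicle-treated growth.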

[4] = NCI Yeast Anticancer Drug Screen. Data for the cln2 rad14 strain (AID 165);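 further: 0% = growth equal to vehicle treated cultures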; conditions: S. cerevisiae cln2 rad14 strain, at 50.0 µM, active compounds read high
Summary of the method: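 Yeast strain cln2 rad14, bearing defects in cell cycle control and DNA repair, serves as the test system; values reflect growth inhibition compared with vehicle.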

[5] = NCI Yeast Anticancer Drug Screen. Data for the bub3 strain (AID 167); conditions: S. cerevisiae bub3 mutant strain, at 50.0 µM, active compounds read high
Summary of the method: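 Mutant yeast screening strain plus compound; vehicle-treated cultures serve as the 0% inhibition reference.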

[6] = NCI Yeast Anticancer Drug Screen. Data for the mlh1 rad18 strain (AID 175); conditions: S. cerevisiae mlh1 rad18 strain growth inhibition; at 50.0 µM; active compounds read high
Summary of the method: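 Steps: expose repair-defective yeast to compound; measure growth; express inhibition against vehicle-treated controls.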

Measured: growth inhibition

O=C(NC(CS)C(=O)O)c1cnc2ccccc2n1 (configuration not stated)
inactive: [1] -4.8% | [2] -12.9% | [3] 21.2% | [4] -9.9% | [5] 18.6% | [6] 0.3%

CS/C(N)=N\C(=O)N(C)C
inactive: [1] 2.75% | [2] -14.5% | [3] -4.45% | [4] -20.6% | [5] -8.55% | [6] 3.65%

Clc1nc2ccccc2s1
inactive: [1] -32.4% | [2] -5.2% | [3] -24.8% | [4] -38% | [5] -21.1% | [6] 3.2%

NCc1ccc(C(=O)O)cc1
inactive: [1] -30.2% | [2] -8.9% | [3] -28% | [4] -68.7% | [5] -13% | [6] -14.6%

CCCCCCCCCC[n+]1cccc(C(N)=O)c1
inactive: [1] 3.7% | [2] -17.2% | [3] 13.8% | [4] 3.75% | [5] -1.05% | [6] 28.9%

Cc1ccccc1N1CCOS(=O)OC(C)C1 (configuration not stated)
inactive: [1] -3.6% | [2] 23.7% | [3] 64.8% | [4] 39.9% | [5] 55.3% | [6] 57.5%

COc1ccc(NC(=O)Oc2cccc(NC(C)=O)c2)c(OC)c1
inactive: [1] 13.8% | [2] 8.7% | [3] 10.1% | [4] 4.35% | [5] 12.4% | [6] 8.65%

COC(=O)CCCCCCCCCCC1C=CCC1 (configuration not stated)
inactive: [1] -3.5% | [2] -23% | [3] 11.4% | [4] 9.8% | [5] -3.45% | [6] 0.5%

Cc1cc(N(CCC#N)CCC#N)ccc1/C=C/C(=O)Nc1cccc(Cl)c1
inactive: [1] 8.95% | [2] 4.6% | [3] 3.55% | [4] 13.2% | [5] 27.4% | [6] 7.65%

CCCC1(CC)COC(c2ccc(C)cc2)OC1 (configuration not stated)
inactive: [1] 13.8% | [2] 0.9% | [3] -7.6% | [4] 5.85% | [5] 11.8% | [6] 3.35%

Cc1ccc(NC(=O)Oc2ccc3ccccc3c2)cc1NC(=O)Oc1ccc2ccccc2c1
inactive: [1] 1.35% | [2] -19.4% | [3] -4.45% | [4] -86.5% | [5] 4.9% | [6] -1.85%

C=CCOC(=O)CCCCC(=O)OCC=C
inactive: [1] 3.1% | [2] 4.15% | [3] 3.65% | [4] 6.1% | [5] 19.9% | [6] 0.1%

CCNC(=O)Oc1cccc(NC(=O)CC)c1
inactive: [1] 3.2% | [2] -4.2% | [3] -0.25% | [4] -14.2% | [5] 3.65% | [6] 3.7%

NC(=O)NC(=O)C1C2CC3OC(=O)C1C3C2 (configuration not stated)
inactive: [1] 13.6% | [2] -4.35% | [3] -3.2% | [4] -37.9% | [5] 2.45% | [6] 20.9%

O=C(c1ccc(OC(=O)c2ccccc2O)cc1)c1ccc(OC(=O)c2ccccc2O)cc1
inactive: [1] 27.6% | [2] 6.75% | [3] 29.3% | [4] -100% | [5] 8.3% | [6] 15.9%

N#CC(CC(=O)O)=C(c1ccccc1)c1ccccc1
inactive: [1] -6.75% | [2] -22.2% | [3] -20.5% | [4] 11.7% | [5] -50.8% | [6] 8.95%

O=P(NC1CCCCC1)(NC1CCCCC1)c1ccccc1
inactive: [1] -10.9% | [2] 13.2% | [3] -5.1% | [4] 18.3% | [5] 13.6% | [6] 1.25%

COC(=O)C1C2C=CC(CC2)C1C(=O)OC (configuration not stated)
inactive: [1] 1.9% | [2] 5.65% | [3] -0.3% | [4] -22.1% | [5] -10.8% | [6] 7.95%

Cc1ccc(C)c(CNC(=O)Nc2ccccc2Cl)c1
inactive: [1] 12.4% | [2] -14.3% | [3] -22.8% | [4] 6.75% | [5] 5.35% | [6] -18.2%

CCCCCCCI
inactive: [1] -8.9% | [2] 20.9% | [3] 6.9% | [4] -21.6% | [5] 1.65% | [6] 23.8%

O=S1(=O)C(c2ccccc2)C(N2CCCCC2)C1C1CC2c3ccccc3C1c1ccccc12 (configuration not stated)
inactive: [1] 19.5% | [2] 32.6% | [3] 2.9% | [4] -28% | [5] 28.9% | [6] 30.2%

CCCCS(=O)(=O)Cc1ccccc1
inactive: [1] 1.75% | [2] -0.55% | [3] -1.25% | [4] -14.1% | [5] 0.3% | [6] -17.4%

N#Cc1c(-c2ccccc2)cc(-c2cccs2)c(C#N)c1N
inactive: [1] 4.35% | [2] 4% | [3] 7.85% | [4] -35.3% | [5] 12.8% | [6] 21.1%

CC1OC(=O)c2cc3ccccc3cc2O1 (configuration not stated)
inactive: [1] -8% | [2] -6.15% | [3] 5.95% | [4] -31.1% | [5] -19.2% | [6] -0.45%

COc1cc2c(cc1OC)[C@H]1C(COC(=O)c3ccccc3)CSC(=Nc3ccccc3)N1CC2 (some centres not stated)
inactive: [1] 21.9% | [2] 17.6% | [3] 36% | [4] 49.8% | [5] 36.9% | [6] 22.3%

CC(=O)N1C(=O)C(=O)c2ccccc21
inactive: [1] 5.9% | [2] -5.4% | [3] -4.8% | [4] -25% | [5] -1.5% | [6] 23.5%

COC(=O)c1cc2ccc1OCC#CC#CCOc1ccc(cc1C(=O)OC)OCC#CC#CCO2
inactive: [1] -1.9% | [2] 5.5% | [3] 7.35% | [4] 5.75% | [5] -0.7% | [6] 19.2%

CC(=O)OCC/C=C\CCCOC(C)=O
inactive: [1] 5.55% | [2] -2.7% | [3] -3% | [4] -1.75% | [5] 8.3% | [6] 3.65%

OC(C(=S)N1CCOCC1)(c1ccccc1)c1ccccc1
inactive: [1] 5.35% | [2] 17.6% | [3] -5% | [4] 25.8% | [5] 17.7% | [6] -12.2%

N#CC1=C(S)N(C2OC(CO)C(O)C(O)C2O)C(c2ccccc2)=CC1c1ccco1 (configuration not stated)
inactive: [1] 36.1% | [2] 13% | [3] 4.85% | [4] -12.4% | [5] -3% | [6] 27.6%

O=C(NCCN1CCCC1)Nc1ccccc1
inactive: [1] -3.2% | [2] -20.2% | [3] -17.2% | [4] -47.7% | [5] 2.3% | [6] 8.45%

Cc1ccc(/C(O)=C/c2nc3c(nc2NC24CC5CC(CC(C5)C2)C4)c(=O)oc2ccccc23)cc1
inactive: [1] 5.65% | [2] -0.65% | [3] -6.7% | [4] -3.7% | [5] 6.1% | [6] 1.85%

O=CNc1ccc(Br)cc1
inactive: [1] -8.3% | [2] -0.9% | [3] 11.4% | [4] 0.7% | [5] -1.15% | [6] 9.95%

COC(=O)C(C)OP(=O)(OC(C)C(=O)OC)OC(C)C(=O)OC (configuration not stated)
inactive: [1] 0.4% | [2] -3.55% | [3] -4.75% | [4] -4.05% | [5] 15.1% | [6] 2.7%

Clc1nnc(-c2ccccc2)s1
inactive: [1] 2.3% | [2] 2.85% | [3] 19.9% | [4] 7.85% | [5] 8.2% | [6] 9.5%

CCC(c1ccc2oc(C)cc2c1)C(CC)c1ccc2oc(C)cc2c1 (configuration not stated)
inactive: [1] -15.4% | [2] -4.9% | [3] -3.45% | [4] 13.2% | [5] 45% | [6] -23.2%

C=C1C(=O)O[C@H]2[C@H]1CC(=O)/C(C)=C\CC[C@@]1(C)O[C@@H]21
inactive: [1] 29.2% | [2] 59.4% | [3] 63.4% | [4] 35.5% | [5] 64.8% | [6] 43.1%

CCOC(=O)[C@H]1Nc2ccc(Cl)cc2[C@H]2OCC[C@@H]12
inactive: [1] 5.5% | [2] -10.9% | [3] -2.4% | [4] 23.8% | [5] 3.15% | [6] -0.7%

Cc1ccc(C2SCC(=O)N2c2ccc(-c3ccc(-n4c(-c5ccccc5)nc5ccccc5c4=O)cc3)cc2)cc1 (configuration not stated)
inactive: [1] 14% | [2] 6% | [3] 33% | [4] -0.45% | [5] 45.8% | [6] 55.8%

O=c1c2ccccc2[nH]c2ccc(O)cc12
inactive: [1] 1.45% | [2] -7.95% | [3] 4.8% | [4] -3.25% | [5] 3.2% | [6] 16.4%

O=C(CCl)N1CCC(CC2(c3cc4ccccc4[nH]3)OCCO2)CC1
inactive: [1] -0.95% | [2] 15.2% | [3] 29.9% | [4] -5.05% | [5] 10.1% | [6] 1.15%

CC1CC(C)NC(=O)N1 (configuration not stated)
inactive: [1] -13% | [2] 13.5% | [3] -13.9% | [4] 16.1% | [5] 15.8% | [6] 0.4%
